Laboratory results as given in PubChem BioAssay (NCATS).
Results filed as inconclusive are left out. Activity calls are given as the source filed them. Unless noted, the call rests on the fitted dose curve; in most records, active means well fitted curve in the direction sought with a large enough effect; inconclusive means small, poorly fitted or top-dose-only effect, or another doubt; inactive means no such curve, though single readings can be large; an effect the other way counts as inactive or inconclusive.

Experiments:
MKL-2 = test: qHTS assay to identify novel small-molecules to repurpose for Merkel cell carcinoma treatment (AID 1296009); settings: MCC and control cell lines, CellTiter-Glo viability, 72 h; series mostly up to 46 µM; further: on the % scale 0 is the no-effect control and ±100 the full control effect; nearly all actives have a fitted effect of over 60% in size
Summary of the method: (§1)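 After compound transfer in DMSO, plates were kept 72 hr at 37 degree celsius. Luminescent ATP signal from CellTiter-Glo served as viability measure, normalized against DMSO and no-cell controls.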

UISO = test: as above; settings: MCC and control cell lines, CellTiter-Glo viability, 72 h; series mostly up to 46 µM
Summary of the method: as §1

WaGa = test: as above; settings: MCC and control cell lines, CellTiter-Glo viability, 72 h; series mostly up to 46 µM
Summary of the method: as §1

C33A = test: Primary qHTS to identify gynecologic anti-cancer compounds using libraries of approved drugs and bioactive compounds (AID 1345084); settings: Gynecologic cancer cell panel viability, ATPlite luminescence, 48 h; series mostly up to 57.5 µM; further: nearly all actives have a fitted effect of over 55% in size; further: potency means the concentration at half of the fitted maximal effect
Summary of the method: (§2)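 Five-point cytotoxicity, 48 h drug exposure at 37 C, 5% CO2, on cells seeded 16 h beforehand. ATP content read by ATPlite luminescence.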

CAOV3 = test: as above; settings: Gynecologic cancer cell panel viability, ATPlite luminescence, 48 h; series mostly up to 57.5 µM
Summary of the method: as §2

CASKI = test: as above; settings: Gynecologic cancer cell panel viability, ATPlite luminescence, 48 h; series mostly up to 57.5 µM
Summary of the method: as §2

Es-2 = test: as above; settings: Gynecologic cancer cell panel viability, ATPlite luminescence, 48 h; series mostly up to 57.5 µM
Summary of the method: as §2

HeLa = test: as above; settings: Gynecologic cancer cell panel viability, ATPlite luminescence, 48 h; series mostly up to 57.5 µM
Summary of the method: as §2

Hek293T = test: as above; settings: Gynecologic cancer cell panel viability, ATPlite luminescence, 48 h, control line for the selectivity index; series mostly up to 57.5 µM
Summary of the method: as §2

JEG-3 = test: as above; settings: Gynecologic cancer cell panel viability, ATPlite luminescence, 48 h; series mostly up to 57.5 µM
Summary of the method: as §2

PA-1 = test: as above; settings: Gynecologic cancer cell panel viability, ATPlite luminescence, 48 h; series mostly up to 57.5 µM
Summary of the method: as §2

Tov-21-G = test: as above; settings: Gynecologic cancer cell panel viability, ATPlite luminescence, 48 h; series mostly up to 57.5 µM
Summary of the method: as §2

Tov112D = test: as above; settings: Gynecologic cancer cell panel viability, ATPlite luminescence, 48 h; series mostly up to 57.5 µM
Summary of the method: as §2

[1] = Drug repurposing screens with cells derived from glioblastoma tumor samples (AID 1345199); settings: GBM patient neurospheres viability, ATP luminescence, 48 h; further: nearly all actives have a fitted effect of over 40% in size; further: potency means the concentration at half of the fitted maximal effect; on activity, negative = cell killing: on the % scale 0 is the no-effect control and ±100 the full control effect
Summary of the method: (§3)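 Four patient lines of CD133+ GBM neurospheres were screened at several concentrations; hits were retested in those lines plus three slower-growing GBM lines, using 48-hour treatment and ATP-based viability.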

OV90 = test: Primary qHTS to identify gynecologic anti-cancer compounds using libraries of approved drugs and bioactive compounds (AID 1345084); settings: Gynecologic cancer cell panel viability, ATPlite luminescence, 48 h; series mostly up to 57.5 µM; further: nearly all actives have a fitted effect of over 55% in size; further: potency means the concentration at half of the fitted maximal effect
Summary of the method: as §2

SKOV3 = test: as above; settings: Gynecologic cancer cell panel viability, ATPlite luminescence, 48 h; series mostly up to 57.5 µM
Summary of the method: as §2

astro = test: Drug repurposing screens with cells derived from glioblastoma tumor samples (AID 1345199); settings: viability, ATP luminescence, 48 h; series mostly up to 45.9 µM; further: nearly all actives have a fitted effect of over 40% in size; further: potency means the concentration at half of the fitted maximal effect; on activity, negative = cell killing: on the % scale 0 is the no-effect control and ±100 the full control effect
Summary of the method: as §3

[2] = target: Nuclear receptor subfamily 1 group I member 2 (Rattus norvegicus) (UniProt Q9R1A7); test: qHTS assay for small molecule activators of the rat pregnane X receptor (rPXR) signaling pathway (AID 651751; call rule not given here; further: 0% is about no effect); settings: rPXR reporter cells, luciferase (One-Glo), 24 h
[3] = at 45.9 µM (top of the series), tumour line B
[4] = at 45.9 µM (top of the series), tumour line D
[5] = at 46 µM (top of the series), tumour line A
[6] = at 46.1 µM (top of the series), tumour line C
[7] = at 20 µM (top of the series), tumour line C
[8] = at 21.2 µM (top of the series), tumour line B
[9] = at 21.2 µM (top of the series), tumour line D

Sequence of Nuclear receptor subfamily 1 group I member 2 (Rattus norvegicus) (Q9R1A7 whole entry, looked up): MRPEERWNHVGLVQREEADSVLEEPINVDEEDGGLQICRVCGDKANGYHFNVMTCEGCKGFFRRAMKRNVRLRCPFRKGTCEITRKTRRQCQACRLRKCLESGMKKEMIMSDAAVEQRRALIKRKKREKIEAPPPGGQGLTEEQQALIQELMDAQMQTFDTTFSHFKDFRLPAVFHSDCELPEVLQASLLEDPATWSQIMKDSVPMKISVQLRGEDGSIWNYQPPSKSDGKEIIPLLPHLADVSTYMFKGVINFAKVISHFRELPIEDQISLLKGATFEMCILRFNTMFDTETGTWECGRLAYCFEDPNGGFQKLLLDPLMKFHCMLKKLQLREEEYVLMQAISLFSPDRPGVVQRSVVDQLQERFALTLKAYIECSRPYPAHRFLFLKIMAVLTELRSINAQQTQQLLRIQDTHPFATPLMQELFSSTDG

C[C@H](CS)C(=O)N1CCC[C@H]1C(=O)O
inactive: Potency (MKL-2) | Potency (UISO) | Potency (WaGa) | Potency (C33A) | Potency (CAOV3) | Potency (CASKI) | Potency (Es-2) | Potency (HeLa) | Potency (Hek293T) | Potency (JEG-3) | Potency (PA-1) | Potency (Tov-21-G) | Potency (Tov112D) | activity, negative = cell killing [1, 3] 1.21% | activity, negative = cell killing [1, 4] -0.196% | activity, negative = cell killing [1, 5] -14.4% | activity, negative = cell killing [1, 6] -15.5%

Cc1scc2c1N(C(=O)CN1CCN(C)CC1)c1ccccc1NC2=O
inactive: Potency (MKL-2) | Potency (UISO) | Potency (WaGa) | Potency (C33A) | Potency (CAOV3) | Potency (CASKI) | Potency (Es-2) | Potency (HeLa) | Potency (Hek293T) | Potency (JEG-3) | Potency (OV90) | Potency (PA-1) | Potency (SKOV3) | Potency (Tov-21-G) | Potency (Tov112D) | activity, negative = cell killing [1, 3] -11.6% | activity, negative = cell killing [1, 4] 2.13% | activity, negative = cell killing [1, 5] -22.7% | activity, negative = cell killing [1, 6] -12.1% | Potency (astro)

CCN(CC)CCNC(=O)c1cc(S(C)(=O)=O)ccc1OC
inactive: Potency (MKL-2) | Potency (UISO) | Potency (WaGa) | Potency (C33A) | Potency (CAOV3) | Potency (CASKI) | Potency (Es-2) | Potency (HeLa) | Potency (JEG-3) | Potency (OV90) | Potency (PA-1) | Potency (SKOV3) | Potency (Tov-21-G) | Potency (Tov112D) | activity, negative = cell killing [1, 7] -10.9% | activity, negative = cell killing [1, 8] -7.73% | activity, negative = cell killing [1, 9] -4.2%

CN/C(=C\[N+](=O)[O-])NCCSCc1ccc(CN(C)C)o1
active: Potency (OV90) 14.1 µM
inactive: Potency (MKL-2) | Potency (UISO) | Potency (WaGa) | Potency (C33A) | Potency (CAOV3) | Potency (CASKI) | Potency (Es-2) | Potency (HeLa) | Potency (Hek293T) | Potency (JEG-3) | Potency (PA-1) | Potency (Tov112D) | activity, negative = cell killing [1, 6] -1.34% | Potency (astro)

CCN(Cc1ccncc1)C(=O)C(CO)c1ccccc1 (stereo not given)
inactive: Potency (MKL-2) | Potency (UISO) | Potency (WaGa) | Potency (C33A) | Potency (CAOV3) | Potency (CASKI) | Potency (Es-2) | Potency (HeLa) | Potency (Hek293T) | Potency (JEG-3) | Potency (OV90) | Potency (PA-1) | Potency (SKOV3) | Potency (Tov-21-G) | Potency (Tov112D) | activity, negative = cell killing [1, 3] -2.8% | activity, negative = cell killing [1, 4] -5.82% | activity, negative = cell killing [1, 5] -16.9% | activity, negative = cell killing [1, 6] 1.27% | Potency (astro)

CCO/C([O-])=N/c1c[n+](N2CCOCC2)no1
inactive: Potency (MKL-2) | Potency (UISO) | Potency (WaGa) | Potency (C33A) | Potency (CAOV3) | Potency (CASKI) | Potency (Es-2) | Potency (HeLa) | Potency (Hek293T) | Potency (JEG-3) | Potency (OV90) | Potency (PA-1) | Potency (SKOV3) | Potency (Tov-21-G) | Potency (Tov112D) | activity, negative = cell killing [1, 7] -6.76% | activity, negative = cell killing [1, 8] -3.07% | activity, negative = cell killing [1, 9] -1.62% | activity, negative = cell killing ([1]; at 21.3 µM (top of the series), tumour line A) -22.7% | Potency (astro)

Cc1ccc(/C(=C\CN2CCCC2)c2ccccn2)cc1
inactive: Potency (MKL-2) | Potency (UISO) | Potency (WaGa) | Potency (C33A) | Potency (CAOV3) | Potency (CASKI) | Potency (Es-2) | Potency (Hek293T) | Potency (JEG-3) | Potency (OV90) | Potency (PA-1) | Potency (SKOV3) | Potency (Tov-21-G) | Potency (Tov112D) | activity, negative = cell killing [1, 3] -22.4% | activity, negative = cell killing [1, 4] -28.9% | activity, negative = cell killing [1, 6] 0.541% | Potency (astro)
active: Potency ([1]; tumour line A) 17.8 µM

NC(=O)c1ncn([C@@H]2O[C@H](CO)[C@@H](O)[C@H]2O)c1O
inactive: Potency (MKL-2) | Potency (UISO) | Potency (WaGa) | Potency (C33A) | Potency (CAOV3) | Potency (CASKI) | Potency (Es-2) | Potency (Hek293T) | Potency (JEG-3) | Potency (OV90) | Potency (PA-1) | Potency (SKOV3) | Potency (Tov-21-G) | Potency (Tov112D) | activity, negative = cell killing [1, 3] -12.1% | activity, negative = cell killing [1, 4] 11.4% | activity, negative = cell killing [1, 5] -0.128% | activity, negative = cell killing [1, 6] -22.4% | Potency (astro)

CCCN1C[C@H](CSC)C[C@@H]2c3cccc4[nH]cc(c34)C[C@H]21
inactive: Potency (MKL-2) | Potency (UISO) | Potency (WaGa) | Potency (C33A) | Potency (CAOV3) | Potency (CASKI) | Potency (Es-2) | Potency (HeLa) | Potency (Hek293T) | Potency (JEG-3) | Potency (OV90) | Potency (PA-1) | Potency (SKOV3) | Potency (Tov-21-G) | Potency (Tov112D) | activity, negative = cell killing [1, 3] -27.2% | activity, negative = cell killing [1, 6] 15.8% | Potency (astro)
active: Potency ([1]; tumour line A) 7.94 µM

C[C@]12CCC(=O)C=C1CC[C@@H]1[C@@H]2CC[C@@]2(C)[C@H]1CC[C@]2(O)C(=O)CO
inactive: Potency (MKL-2) | Potency (UISO) | Potency (WaGa) | Potency (C33A) | Potency (CAOV3) | Potency (CASKI) | Potency (Es-2) | Potency (HeLa) | Potency (Hek293T) | Potency (JEG-3) | Potency (OV90) | Potency (PA-1) | Potency (SKOV3) | Potency (Tov-21-G) | Potency (Tov112D) | activity, negative = cell killing [1, 3] -14.7% | activity, negative = cell killing [1, 4] 0.984% | activity, negative = cell killing [1, 6] -72.8% | Potency (astro)

Cc1ccc(S(=O)(=O)NC(=O)NN2CCCCCC2)cc1
inactive: Potency (MKL-2) | Potency (UISO) | Potency (WaGa) | Potency (C33A) | Potency (CAOV3) | Potency (CASKI) | Potency (Es-2) | Potency (HeLa) | Potency (Hek293T) | Potency (JEG-3) | Potency (OV90) | Potency (PA-1) | Potency (SKOV3) | Potency (Tov-21-G) | Potency (Tov112D) | activity, negative = cell killing [1, 3] 5.62% | activity, negative = cell killing [1, 4] 15.6% | activity, negative = cell killing [1, 5] -3.14% | activity, negative = cell killing [1, 6] -5.87% | max response [2] 0.57%

CN=C(NC#N)NCCSCc1nc[nH]c1C
inactive: Potency (MKL-2) | Potency (UISO) | Potency (WaGa) | Potency (C33A) | Potency (CAOV3) | Potency (CASKI) | Potency (Es-2) | Potency (HeLa) | Potency (Hek293T) | Potency (JEG-3) | Potency (OV90) | Potency (PA-1) | Potency (SKOV3) | Potency (Tov-21-G) | Potency (Tov112D) | activity, negative = cell killing [1, 3] -8.34% | activity, negative = cell killing [1, 4] -15.2% | activity, negative = cell killing [1, 5] -11.7% | activity, negative = cell killing [1, 6] -4.17% | max response [2] 5.73%
